Experimental data as given in PubChem BioAssay.
Activity calls are given as the source filed them.

Assays:
[1] = binders of probe aFSTL3 on microarray, primary screen, stem cell growth factor project, biochemical, small-molecule microarray, fluorescence 635/667 (AID 1064); conditions: higher = more signal;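 note: measures binding of the biotinylated anti-FSTL3 antibody to printed compounds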
[2] = binders from COS7 lysate, DM2A8 probe, primary screen, torsin A project, cell lysate, small-molecule microarray, fluorescence 635/667 (AID 1065); conditions: higher = more signal, COS7 lysate expressing mutant human TOR1A
[3] = binders of probe aFGF2 on microarray, primary screen, stem cell growth factor project, biochemical, small-molecule microarray, fluorescence 635/667 (AID 1067); conditions: higher = more signal;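 note: measures binding of biotinylated aFGF2 protein to printed compounds on slides; z-score merges feature fluorescence and signal-to-noise across triplicate slides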
[4] = binders of probe aFGF10 on microarray, primary screen, stem cell growth factor project, biochemical, small-molecule microarray, fluorescence 635/667 (AID 1071); conditions: higher = more signal;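 note: score merges 667 nm spot intensity and signal to noise from triplicate slides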
[5] = biological target: Neurogenic locus notch homolog protein 2 (Homo sapiens) (UniProt Q04721); assay: Notch2 binders on small-molecule microarrays, primary screen, biochemical, small-molecule microarray, 635 nm fluorescence, stem cell growth factors (AID 1073); conditions: Notch2 binding, higher = more signal
[6] = biological target: Pro-neuregulin-1, membrane-bound isoform (Homo sapiens) (UniProt Q02297); assay: NRG1 binders on small-molecule microarrays, primary screen, psychiatric disease protein project, biochemical, small-molecule microarray, fluorescence 635/667 (AID 1075); conditions: NRG1 binding, 635 nm fluorescence, higher = more signal;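 note: score combines 667 nm spot fluorescence with signal to noise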
[7] = system: Neuregulin-1 EGF-like domain; assay: binders of neuregulin-1 EGF-like domain, primary screen, biochemical, small-molecule microarray, 635 nm fluorescence (AID 1081); conditions: small-molecule microarray binding, higher = more signal;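 note: binding of the protein to compounds printed on small-molecule microarray slides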
[8] = FRG1 promoter luciferase signal modulators, primary screen, FRG1 inhibition for FSHD, cell-based, C2C12 myotubes, firefly/Renilla luciferase, luminescence (AID 1084); conditions: higher = more signal, called active from +8 up or from −8 down
[9] = binders of probe aFST on microarray, primary screen, stem cell growth factor project, biochemical, small-molecule microarray, fluorescence 635/667 (AID 1086); conditions: higher = more signal;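 note: score merges 667 nm fluorescence with signal-to-noise of each printed compound spot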
[10] = binders of probe aHhip on microarray, primary screen, stem cell growth factor project, biochemical, small-molecule microarray, fluorescence 635/667 (AID 1087); conditions: higher = more signal;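 note: score merges spot fluorescence at 667nm with spot signal to noise ratio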

Sequence of Neurogenic locus notch homolog protein 2 (Homo sapiens) (Q04721 whole entry, looked up, canonical isoform): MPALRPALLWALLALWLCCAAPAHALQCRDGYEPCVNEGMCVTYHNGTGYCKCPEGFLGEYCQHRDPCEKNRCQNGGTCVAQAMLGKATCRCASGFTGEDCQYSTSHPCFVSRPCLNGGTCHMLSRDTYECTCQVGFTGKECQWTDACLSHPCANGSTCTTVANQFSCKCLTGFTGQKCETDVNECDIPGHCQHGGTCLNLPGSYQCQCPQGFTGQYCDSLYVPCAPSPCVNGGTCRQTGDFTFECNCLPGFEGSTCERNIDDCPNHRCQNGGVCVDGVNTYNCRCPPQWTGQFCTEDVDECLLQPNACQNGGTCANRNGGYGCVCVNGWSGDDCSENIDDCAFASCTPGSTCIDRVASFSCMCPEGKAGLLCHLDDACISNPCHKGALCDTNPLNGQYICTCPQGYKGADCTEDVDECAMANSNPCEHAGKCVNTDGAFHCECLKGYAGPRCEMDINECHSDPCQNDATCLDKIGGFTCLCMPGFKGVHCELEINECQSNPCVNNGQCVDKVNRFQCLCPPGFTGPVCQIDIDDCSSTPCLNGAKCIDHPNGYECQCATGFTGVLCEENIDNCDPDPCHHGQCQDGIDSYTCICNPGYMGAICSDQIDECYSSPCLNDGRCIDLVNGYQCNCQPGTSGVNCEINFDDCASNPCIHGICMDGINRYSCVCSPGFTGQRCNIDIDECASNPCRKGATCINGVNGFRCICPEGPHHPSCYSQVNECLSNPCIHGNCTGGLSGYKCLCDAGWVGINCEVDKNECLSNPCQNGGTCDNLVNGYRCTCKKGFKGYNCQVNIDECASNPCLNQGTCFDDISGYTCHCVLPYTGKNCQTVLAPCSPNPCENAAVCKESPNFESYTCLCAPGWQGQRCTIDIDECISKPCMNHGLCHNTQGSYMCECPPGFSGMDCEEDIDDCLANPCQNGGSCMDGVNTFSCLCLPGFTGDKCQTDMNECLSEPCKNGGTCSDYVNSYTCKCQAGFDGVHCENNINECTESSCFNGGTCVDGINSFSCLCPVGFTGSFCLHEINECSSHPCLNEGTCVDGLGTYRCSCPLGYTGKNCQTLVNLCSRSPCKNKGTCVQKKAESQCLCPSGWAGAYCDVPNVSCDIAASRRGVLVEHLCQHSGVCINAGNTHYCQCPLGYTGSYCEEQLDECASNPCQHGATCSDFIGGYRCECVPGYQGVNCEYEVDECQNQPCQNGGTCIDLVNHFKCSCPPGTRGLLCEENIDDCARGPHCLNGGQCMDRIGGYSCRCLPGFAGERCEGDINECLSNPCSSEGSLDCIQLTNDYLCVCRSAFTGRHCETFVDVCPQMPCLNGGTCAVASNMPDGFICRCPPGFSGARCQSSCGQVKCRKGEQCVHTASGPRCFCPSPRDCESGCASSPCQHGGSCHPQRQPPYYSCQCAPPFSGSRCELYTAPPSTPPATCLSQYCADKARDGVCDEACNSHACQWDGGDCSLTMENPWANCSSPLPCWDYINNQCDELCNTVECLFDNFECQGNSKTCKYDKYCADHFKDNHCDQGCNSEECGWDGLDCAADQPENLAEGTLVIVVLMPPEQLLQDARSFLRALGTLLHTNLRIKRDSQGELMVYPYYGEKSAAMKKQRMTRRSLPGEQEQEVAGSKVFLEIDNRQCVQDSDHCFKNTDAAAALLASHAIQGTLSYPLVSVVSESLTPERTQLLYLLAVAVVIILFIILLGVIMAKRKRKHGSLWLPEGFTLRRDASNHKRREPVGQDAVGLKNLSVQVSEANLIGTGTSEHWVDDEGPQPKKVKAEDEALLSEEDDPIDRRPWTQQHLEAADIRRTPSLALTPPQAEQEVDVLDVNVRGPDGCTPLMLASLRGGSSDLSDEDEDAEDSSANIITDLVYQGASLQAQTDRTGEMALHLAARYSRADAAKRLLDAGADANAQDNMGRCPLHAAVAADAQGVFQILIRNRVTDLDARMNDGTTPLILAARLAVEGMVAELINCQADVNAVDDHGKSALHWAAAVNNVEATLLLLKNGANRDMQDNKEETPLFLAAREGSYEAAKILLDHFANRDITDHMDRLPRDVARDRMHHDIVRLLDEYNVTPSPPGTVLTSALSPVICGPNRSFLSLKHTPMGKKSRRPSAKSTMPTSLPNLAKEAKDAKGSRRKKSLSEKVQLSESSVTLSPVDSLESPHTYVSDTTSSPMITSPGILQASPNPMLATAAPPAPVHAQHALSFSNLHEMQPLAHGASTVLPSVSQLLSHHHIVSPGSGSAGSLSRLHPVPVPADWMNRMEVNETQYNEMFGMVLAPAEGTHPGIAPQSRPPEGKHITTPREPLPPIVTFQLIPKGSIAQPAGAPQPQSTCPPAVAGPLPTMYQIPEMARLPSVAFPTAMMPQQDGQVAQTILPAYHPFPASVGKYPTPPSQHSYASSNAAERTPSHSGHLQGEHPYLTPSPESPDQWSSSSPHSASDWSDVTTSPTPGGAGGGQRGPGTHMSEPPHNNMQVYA
Sequence of Pro-neuregulin-1, membrane-bound isoform (Homo sapiens) (Q02297 whole entry, looked up, the tested form may be a part, canonical isoform): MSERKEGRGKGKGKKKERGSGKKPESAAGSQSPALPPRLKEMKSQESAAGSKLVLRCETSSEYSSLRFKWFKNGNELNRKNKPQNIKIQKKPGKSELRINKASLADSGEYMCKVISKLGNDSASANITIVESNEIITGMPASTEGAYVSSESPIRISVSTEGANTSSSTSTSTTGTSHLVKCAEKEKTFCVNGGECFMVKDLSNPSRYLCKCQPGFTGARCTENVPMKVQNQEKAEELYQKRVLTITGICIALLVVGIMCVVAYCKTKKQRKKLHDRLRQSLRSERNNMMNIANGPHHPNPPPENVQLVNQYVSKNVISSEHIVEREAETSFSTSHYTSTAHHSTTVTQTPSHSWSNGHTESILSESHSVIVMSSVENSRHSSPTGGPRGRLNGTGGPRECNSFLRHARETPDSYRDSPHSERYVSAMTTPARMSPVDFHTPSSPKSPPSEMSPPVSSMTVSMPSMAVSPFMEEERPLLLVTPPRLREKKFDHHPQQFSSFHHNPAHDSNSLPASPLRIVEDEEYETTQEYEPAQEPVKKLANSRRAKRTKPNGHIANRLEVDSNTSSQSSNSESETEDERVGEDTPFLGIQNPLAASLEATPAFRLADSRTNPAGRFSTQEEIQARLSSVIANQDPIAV

Row | Compound | composite z-score [1] | composite z-score [2] | composite z-score [3] | composite z-score [4] | composite z-score [5] | composite z-score [6] | composite z-score [7] | z-score [8] | composite z-score [9] | composite z-score [10]
1 | O=C(NCc1ccccc1)[C@@H]1c2ccccc2C(=O)N(C2CCCCC2)[C@H]1c1ccc(CO)cc1 | -1.15 | 0.149 | -0.0407 | 0.57 | -0.287 | 1.68 | 1.38 | -1.48 (inactive) | -0.309 | -0.283
2 | O=C(NCCN1CCOCC1)[C@@H]1c2ccccc2C(=O)N(Cc2cc(F)cc(C(F)(F)F)c2)[C@H]1c1ccc(CO)cc1 | -0.0058 | 1.09 | -0.188 | -0.71 | -0.987 | 1.25 | 0.591 | -0.0497 (inactive) | -0.234 | -0.199
3 | C=CCOC(=O)[C@H]1[C@@H]2C(=O)O[C@@H](c3ccccc3)[C@@H](c3ccccc3)N2[C@@H](c2ccc(OCCOC(=O)[C@H]3C[C@H]4C(=O)N[C@@H](CCCC[N+](C)(C)C)C(=O)N4[C@H]3c3ccc(O)cc3)cc2)[C@]12C(=O)Nc1ccccc12 | 0.104 | 0.154 | -0.1 | 0.276 | 0.193 | 0.06 | 1.09 | 0.131 (inactive) | 0.357 | -0.608
4 | CN1C(=O)C2C=CC(C(O)C=Cc3ccc([N+](=O)[O-])cc3)N(N3CCCCC3)C2C1=O (stereo not given) | 1.79 | 1.62 | 0.556 | 1.11 | 1.69 | 1.69 | 0.932 | 4.21 (inactive) | 2.23 | 0.217
5 | O=C1OCC=C[C@H]2OC34C=CCN(CCN5CCOCC5)C(=O)[C@H]3N(CCCCCCO)C(=O)[C@@H]4[C@@H]12 (stereo not given in full) | -0.142 | 0.108 | -0.0785 | 0.0266 | -0.157 | 2.07 | 1.27 | 1.69 (inactive) | 0.334 | -0.364
6 | C=CCNC(=O)[C@@H]1[C@H]2C(=O)O[C@H](c3ccccc3)[C@H](c3ccccc3)N2[C@H](c2ccccc2OCCO)[C@@]12C(=O)N(C(=O)OCCOC)c1ccc(C#CCC(C(=O)OC)C(=O)OC)cc12 | 2.39 | 0.691 | 0.605 | 1.16 | 1.6 | 2.26 | 1.31 | 0.847 (inactive) | 3.09 | 0.856
7 | O=C1C2C=CC(C(O)c3cccc4ccccc34)N(n3cnnc3)C2C(=O)N1Cc1ccccc1 (stereo not given) | 1.45 | 0.0748 | 0.737 | 0.774 | 0.309 | 0.704 | 0.821 | -0.259 (inactive) | 1.8 | 0.506
8 | O[C@@H](Cc1ccccc1)[C@@H](/C=C/c1ccccc1)NCc1ccccc1Br | 0.686 | -1.36 | -0.176 | -1.09 | -1.31 | -0.803 | -0.639 | -0.926 (inactive) | -0.579 | -0.475
9 | CC1CC/C=C\[C@H]2OC34C=CCN(Cn5nnc6ccccc65)C(=O)[C@H]3N(CCCO)C(=O)[C@@H]4C2C(=O)O1 (stereo not given in full) | 0.536 | -1.14 | -0.0973 | -0.988 | -0.955 | 1.38 | 1.57 | -0.275 (inactive) | -0.474 | -0.196
10 | C=CCN1Cc2ccccc2C[C@@]2(COC(c3ccc(OCCCO)cc3)=N2)C1=O | 1.12 | 0.391 | -0.0159 | 0.0999 | 1.19 | 1.05 | 1.31 | -3.79 (inactive) | 0.703 | 0.0749
11 | COCC1C2CC[C@H]3C(OCc4ccc(F)cc4C(F)(F)F)OC[C@]4(C)[C@H]3C2=C(CN4C(=O)OC(C)(C)C)[C@H](C)C1COC (stereo not given in full) | 0.409 | 0.0838 | 0.0807 | 0.224 | 1.58 | 2.05 | 0.782 | -0.255 (inactive) | 0.945 | -0.0672
12 | COc1ccc(C(=O)Nc2cccc(CN3C(=O)[C@@]4(O[C@@H](CC(=O)N5Cc6ccccc6C[C@H]5CO)[C@H]([Si](C)(C)c5ccc(OC)cc5)[C@H]4C)c4ccccc43)c2)cc1 | 0.0279 | 1.09 | -0.0924 | 0.505 | 0.493 | 0.598 | 1.25 | -2.95 (inactive) | 0.349 | -0.0994
13 | [N-]=[N+]=NCc1ccccc1C[C@]1(C(=O)NCC(O)CO)COC(c2ccc(OCCCO)cc2)=N1 (stereo not given in full) | 1.11 | 2.19 | -0.033 | -0.329 | 0.7 | 1 | 0.691 | -1.03 (inactive) | 1.1 | -0.318
14 | O=C1O[C@@H](c2ccccc2)[C@@H](c2ccccc2)N2[C@@H](c3ccc(O)cc3)[C@]3(C(=O)Nc4ccccc43)[C@@H](C(=O)NC[C@H](O)c3ccccc3)[C@H]12 | -0.263 | 0.606 | -0.141 | 0.0271 | 0.135 | 1.69 | 0.552 | -1.23 (inactive) | -0.174 | -0.12
15 | CCN(CC)c1ccc(N2CC=CC34O[C@@H]5/C=C\CCCOC(=O)C5[C@H]3C(=O)N(CCCO)[C@@H]4C2=O)cc1 (stereo not given in full) | 0.485 | -0.701 | -0.113 | -0.883 | -0.991 | 1.45 | 0.657 | 2.31 (inactive) | -1.19 | -0.137
16 | [N-]=[N+]=NCc1ccccc1C[C@]1(C(=O)N2CCOCC2)N=C(c2ccc(OCCCO)cc2)O[C@H]1c1ccccc1 | 0.303 | 0.18 | -0.0455 | 0.686 | 0.412 | 0.766 | 0.542 | -3.67 (inactive) | 0.912 | -0.0994
17 | O=c1cccc(-c2ccccc2)o1 | -0.0048 | -0.313 | -0.0996 | 0.062 | 0.197 | -0.356 | 0.811 | 2.03 (inactive) | -0.0103 | 0.113
18 | CS(=O)(=O)CCOC(=O)C1=CC(c2ccc(CO)cc2)=CC(c2cccs2)N(Cc2cccc(OC(F)(F)F)c2)C=C1C(=O)OCCS(C)(=O)=O (stereo not given) | -0.398 | 0.405 | 0.024 | 0.708 | 1 | 1.63 | 0.999 | 0.371 (inactive) | 1.14 | 0.0139
19 | CN(C)CCCCNC(=O)[C@@H]1C[C@@H]2C(=O)N[C@@H](CCCCN)C(=O)N2[C@@H]1c1cccc(OCCO)c1 | 1.24 | -0.719 | -0.138 | -0.347 | -0.573 | 2.07 | 1.3 | 3.31 (inactive) | 0.145 | 0.424
20 | C=C(CCCC)/C(=C/C[C@@H](OC(=O)c1ccncc1)c1ccc(CO)o1)c1cc(C(=O)OC)ccc1OC | -0.489 | 1.44 | -0.0887 | 0.318 | 0.738 | 1.52 | 1.27 | -0.986 (inactive) | 0.448 | 0.0722
21 | Cc1cccc(/C=C/C=O)c1 | -0.305 | -0.582 | -0.0996 | 0.0071 | -0.663 | 0.27 | 0.928 | 0.641 (inactive) | 0.211 | -0.056
22 | Cc1ccc(S[C@]2(C(=O)NCCN3CCOCC3)CC(=O)N(C3CCCCC3)[C@@H]2c2ccc(CO)cc2)cc1 | -0.0386 | -0.439 | -0.158 | 0.123 | 0.825 | 1 | 1.09 | 0.046 (inactive) | 0.283 | -0.0645
23 | COc1ccc(C#Cc2ccc3c(c2)[C@]2(C(=O)N3)[C@H](C(=O)N3CCN(c4ncccn4)CC3)[C@H]3C(=O)O[C@H](c4ccccc4)[C@H](c4ccccc4)N3[C@@H]2c2ccc(O)cc2)cc1 | -0.092 | 0.308 | -0.232 | 0.207 | 0.871 | 1.19 | 1.17 | 0.437 (inactive) | 0.234 | -0.353
24 | CCN(CC)c1ccc(N2CC=CC34O[C@@H]5/C=C\CCC(C)OC(=O)C5[C@H]3C(=O)N(CCCCCCO)[C@@H]4C2=O)cc1 (stereo not given in full) | 0.142 | 0.19 | -0.0766 | 0.69 | -0.498 | 0.374 | 1.4 | 0.316 (inactive) | -0.32 | 0.0373
25 | C=CCNC(=O)[C@H]1[C@@H]2C(=O)O[C@@H](c3ccccc3)[C@@H](c3ccccc3)N2[C@@H](c2ccc(O)cc2)[C@]12C(=O)Nc1ccc(C#Cc3ccc(OC)cc3)cc12 | -0.523 | 0.396 | -0.0158 | 0.357 | 1.27 | 0.384 | 1.07 | 0.0523 (inactive) | 0.786 | 0.473
26 | C[N+](C)(C)CCCC[C@@H]1NC(=O)[C@H]2C[C@@H](C(=O)O)[C@@H](c3cccc(OCCO)c3)N2C1=O | 2.11 | 1.85 | 0.676 | 0.788 | 1.01 | 2.81 | 1.44 | -0.698 (inactive) | 1.65 | 1.88
27 | C=CCOC(=O)[C@@H]1[C@H]2C(=O)O[C@H](c3ccccc3)[C@H](c3ccccc3)N2[C@H](c2ccc(OCCOC(=O)[C@H]3C[C@H]4C(=O)N[C@@H](Cc5ccccc5)C(=O)N4[C@H]3c3ccc(O)cc3)cc2)[C@@]12C(=O)Nc1ccc(I)cc12 | -0.248 | 1.33 | -0.0939 | 0.459 | 1.11 | 0.846 | 1.3 | 1.16 (inactive) | 0.248 | -0.0994
